Here are results for one sequence from publication PMC7862700, “An all-to-all approach to the identification of sequence-specific readers for epigenetic DNA modifications on cytosine”.

What all share (test): DAPPL (digital affinity profiling via proximity ligation, sequencing); 10 mM Tris-HCl pH 7.5, 50 mM NaCl, 1 mM DTT, 4% glycerol, room temperature, 30 min; GST-TFs on glutathione beads, 16-mer random dsDNA library, 0.1% formaldehyde crosslink after washing; high values mean tight binding
Common to all, as to details: protein: recombinant; tags: N-terminal GST; dsDNA, one strand shown

In one test the target is T1, ELK1 (Homo sapiens, UniProt P19419 1-428).
T1 sequence: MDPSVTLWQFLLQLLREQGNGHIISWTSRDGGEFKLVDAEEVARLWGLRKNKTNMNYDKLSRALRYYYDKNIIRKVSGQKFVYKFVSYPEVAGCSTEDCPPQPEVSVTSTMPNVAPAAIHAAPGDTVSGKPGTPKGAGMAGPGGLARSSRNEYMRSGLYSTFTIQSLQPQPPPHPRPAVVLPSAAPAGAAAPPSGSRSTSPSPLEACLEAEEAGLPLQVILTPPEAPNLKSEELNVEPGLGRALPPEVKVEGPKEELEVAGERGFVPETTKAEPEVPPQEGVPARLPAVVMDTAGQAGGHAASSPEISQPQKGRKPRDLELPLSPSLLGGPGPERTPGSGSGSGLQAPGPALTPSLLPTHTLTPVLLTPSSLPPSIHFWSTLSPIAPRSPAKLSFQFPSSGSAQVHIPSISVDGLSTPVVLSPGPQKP
The essentials:
(§1)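 Beads coated with glutathione captured GST-fused human transcription factors that had been expressed in yeast, and the factors were then given DNA barcodes and pooled with a tag-only sample. The pools were incubated with 200 nmole of a random double-stranded 16-mer DNA library in Tris/NaCl/DTT/glycerol buffer for 30 min at room temperature, washed, crosslinked with 0.1% formaldehyde and proximity-ligated with BsaI/T4 ligase at 37 °C for 1 h. PCR amplification and Illumina NextSeq500 sequencing came last. Binding signal is each hexamer's read frequency for a factor divided by its frequency for the tag-only sample.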

The target of another test is T2, GABPA (Homo sapiens, UniProt Q06546 1-454).
T2 sequence: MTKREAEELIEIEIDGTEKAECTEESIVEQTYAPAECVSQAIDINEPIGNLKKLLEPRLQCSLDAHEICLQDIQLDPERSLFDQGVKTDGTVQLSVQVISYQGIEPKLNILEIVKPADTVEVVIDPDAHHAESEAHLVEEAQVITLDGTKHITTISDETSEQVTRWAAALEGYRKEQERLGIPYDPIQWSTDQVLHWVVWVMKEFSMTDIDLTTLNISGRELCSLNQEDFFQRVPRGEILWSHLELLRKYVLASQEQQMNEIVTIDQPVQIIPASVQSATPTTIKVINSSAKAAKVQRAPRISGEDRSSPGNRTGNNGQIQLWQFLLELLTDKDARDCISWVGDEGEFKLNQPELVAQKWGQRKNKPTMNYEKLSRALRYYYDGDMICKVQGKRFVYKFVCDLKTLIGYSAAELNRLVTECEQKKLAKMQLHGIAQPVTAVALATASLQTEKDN
The essentials: as §1

For another test, the target named is T3, ERG (Homo sapiens, UniProt P11308 1-479).
T3 sequence: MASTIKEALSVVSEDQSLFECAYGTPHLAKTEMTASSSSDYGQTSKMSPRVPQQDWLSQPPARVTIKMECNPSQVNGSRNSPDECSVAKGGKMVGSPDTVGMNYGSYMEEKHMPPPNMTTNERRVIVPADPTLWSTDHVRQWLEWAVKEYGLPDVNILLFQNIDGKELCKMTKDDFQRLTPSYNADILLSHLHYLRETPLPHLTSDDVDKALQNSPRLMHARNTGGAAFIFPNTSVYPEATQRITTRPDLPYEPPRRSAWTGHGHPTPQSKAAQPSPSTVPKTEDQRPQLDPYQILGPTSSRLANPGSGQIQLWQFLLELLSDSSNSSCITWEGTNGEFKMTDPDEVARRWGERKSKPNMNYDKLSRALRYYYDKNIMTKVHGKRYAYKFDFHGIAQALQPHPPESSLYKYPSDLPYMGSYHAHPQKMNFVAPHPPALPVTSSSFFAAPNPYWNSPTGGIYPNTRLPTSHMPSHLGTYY
In a few lines:
as §1

The target in a further test is ELF1 (Homo sapiens, UniProt P32519 1-619). In a few lines:
as §1

The target of another test is SPI1 (Homo sapiens, UniProt P17947 1-270). The essentials: as §1
The target in another test is SPIB (Homo sapiens, UniProt Q01892 1-262). The essentials:
as §1

The target of another test is T4, FEV (Homo sapiens, UniProt Q99581 1-238).
T4 sequence: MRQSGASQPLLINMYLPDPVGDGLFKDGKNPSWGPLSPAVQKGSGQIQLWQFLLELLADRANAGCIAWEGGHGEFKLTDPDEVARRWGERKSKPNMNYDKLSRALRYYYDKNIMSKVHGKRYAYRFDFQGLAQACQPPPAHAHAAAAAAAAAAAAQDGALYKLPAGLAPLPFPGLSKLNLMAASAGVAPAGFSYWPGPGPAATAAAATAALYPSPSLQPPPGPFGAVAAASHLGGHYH
The essentials:
as §1

In the next test the target is ETV5 (Homo sapiens, UniProt P41161 1-510). The essentials: as §1
Another test has as its target ELF4 (Homo sapiens, UniProt Q99607 1-663). In a few lines:
as §1

The next test has as its target T5, ELK4 (Homo sapiens, UniProt P28324-2 1-405).
T5 sequence: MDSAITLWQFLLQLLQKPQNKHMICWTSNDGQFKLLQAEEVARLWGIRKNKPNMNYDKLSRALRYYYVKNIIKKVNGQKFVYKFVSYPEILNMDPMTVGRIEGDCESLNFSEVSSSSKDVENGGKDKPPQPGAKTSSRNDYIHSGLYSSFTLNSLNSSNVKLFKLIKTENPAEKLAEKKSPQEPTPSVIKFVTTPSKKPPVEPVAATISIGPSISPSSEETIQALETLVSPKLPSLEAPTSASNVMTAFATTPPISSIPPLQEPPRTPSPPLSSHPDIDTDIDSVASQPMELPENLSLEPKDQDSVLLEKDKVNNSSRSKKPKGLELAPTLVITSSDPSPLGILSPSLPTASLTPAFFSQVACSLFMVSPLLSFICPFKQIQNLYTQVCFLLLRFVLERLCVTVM
The essentials:
as §1

The target of a further test is T6, ETV2 (Homo sapiens, UniProt O00321 1-342).
T6 sequence: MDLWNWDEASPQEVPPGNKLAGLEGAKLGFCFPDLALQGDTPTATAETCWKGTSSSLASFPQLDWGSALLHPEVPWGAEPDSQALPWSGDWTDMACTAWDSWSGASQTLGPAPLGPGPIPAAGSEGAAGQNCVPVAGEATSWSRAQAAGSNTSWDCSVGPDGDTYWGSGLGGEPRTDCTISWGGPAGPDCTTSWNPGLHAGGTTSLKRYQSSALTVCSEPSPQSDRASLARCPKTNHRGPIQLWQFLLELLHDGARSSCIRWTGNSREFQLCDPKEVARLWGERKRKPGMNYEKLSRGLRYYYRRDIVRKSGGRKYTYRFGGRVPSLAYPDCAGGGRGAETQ
The essentials:
as §1

In a further test the target is ETV1 (Homo sapiens, UniProt P50549 1-477). In a few lines: as §1
A further test addresses T7, ETV3L (Homo sapiens, UniProt Q6ZN32 1-361).
T7 sequence: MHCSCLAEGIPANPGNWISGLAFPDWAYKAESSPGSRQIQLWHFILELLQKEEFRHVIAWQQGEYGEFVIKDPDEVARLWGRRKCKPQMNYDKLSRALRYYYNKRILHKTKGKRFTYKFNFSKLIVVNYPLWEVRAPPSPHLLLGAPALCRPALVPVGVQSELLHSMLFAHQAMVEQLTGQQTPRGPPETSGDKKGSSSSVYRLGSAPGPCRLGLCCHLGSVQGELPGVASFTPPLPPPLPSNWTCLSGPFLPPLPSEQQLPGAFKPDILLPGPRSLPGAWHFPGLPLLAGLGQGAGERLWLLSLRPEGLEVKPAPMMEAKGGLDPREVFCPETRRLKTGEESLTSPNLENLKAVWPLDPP
In a few lines:
as §1

For another test, the target named is T8, ETS2 (Homo sapiens, UniProt P15036 1-469).
T8 sequence: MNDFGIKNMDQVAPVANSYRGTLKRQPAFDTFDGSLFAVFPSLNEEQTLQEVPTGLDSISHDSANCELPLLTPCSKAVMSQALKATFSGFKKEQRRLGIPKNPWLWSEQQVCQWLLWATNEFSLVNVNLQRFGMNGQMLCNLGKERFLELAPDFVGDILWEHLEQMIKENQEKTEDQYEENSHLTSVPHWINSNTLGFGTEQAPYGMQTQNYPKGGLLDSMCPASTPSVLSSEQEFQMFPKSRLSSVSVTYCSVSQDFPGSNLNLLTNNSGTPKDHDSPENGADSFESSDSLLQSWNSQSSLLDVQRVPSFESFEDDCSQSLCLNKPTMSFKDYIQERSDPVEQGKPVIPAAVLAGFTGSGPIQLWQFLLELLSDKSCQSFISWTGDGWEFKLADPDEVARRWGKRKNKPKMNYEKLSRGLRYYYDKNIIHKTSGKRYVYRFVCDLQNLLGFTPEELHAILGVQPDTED
In a few lines: as §1

The next test deals with T9, SPDEF (Homo sapiens, UniProt O95238 1-335).
T9 sequence: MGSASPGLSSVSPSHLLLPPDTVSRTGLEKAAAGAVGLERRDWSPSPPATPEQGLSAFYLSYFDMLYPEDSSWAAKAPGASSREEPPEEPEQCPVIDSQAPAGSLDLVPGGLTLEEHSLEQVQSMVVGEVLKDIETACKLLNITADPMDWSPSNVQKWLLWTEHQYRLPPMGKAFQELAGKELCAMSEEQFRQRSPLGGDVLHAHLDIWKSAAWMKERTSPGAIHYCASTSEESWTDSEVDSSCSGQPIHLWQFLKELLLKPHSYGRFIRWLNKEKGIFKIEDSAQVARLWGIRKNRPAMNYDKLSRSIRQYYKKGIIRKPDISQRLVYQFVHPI
In a few lines: as §1

Another test addresses T10, ETV7 (Homo sapiens, UniProt Q9Y603 1-341).
T10 sequence: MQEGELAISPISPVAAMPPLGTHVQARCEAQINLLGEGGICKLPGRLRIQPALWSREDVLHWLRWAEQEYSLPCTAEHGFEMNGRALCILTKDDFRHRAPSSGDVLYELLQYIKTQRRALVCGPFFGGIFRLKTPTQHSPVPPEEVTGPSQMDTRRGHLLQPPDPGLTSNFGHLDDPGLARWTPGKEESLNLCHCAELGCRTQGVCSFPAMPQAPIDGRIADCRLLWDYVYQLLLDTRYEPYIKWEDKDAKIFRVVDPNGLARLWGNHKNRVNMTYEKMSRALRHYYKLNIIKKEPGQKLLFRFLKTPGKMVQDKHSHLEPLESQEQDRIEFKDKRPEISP
In a few lines:
as §1

A further test deals with T11, ETV3 (Homo sapiens, UniProt P41162-2 1-143).
T11 sequence: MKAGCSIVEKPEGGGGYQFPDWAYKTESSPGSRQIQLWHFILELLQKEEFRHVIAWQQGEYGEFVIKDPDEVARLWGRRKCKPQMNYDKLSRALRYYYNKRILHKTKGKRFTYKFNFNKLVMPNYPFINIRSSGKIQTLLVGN
In a few lines: as §1

The target in another test is ETV6 (Homo sapiens, UniProt P41212 1-452). In a few lines: as §1
ETV6, sequence (P41212 whole entry): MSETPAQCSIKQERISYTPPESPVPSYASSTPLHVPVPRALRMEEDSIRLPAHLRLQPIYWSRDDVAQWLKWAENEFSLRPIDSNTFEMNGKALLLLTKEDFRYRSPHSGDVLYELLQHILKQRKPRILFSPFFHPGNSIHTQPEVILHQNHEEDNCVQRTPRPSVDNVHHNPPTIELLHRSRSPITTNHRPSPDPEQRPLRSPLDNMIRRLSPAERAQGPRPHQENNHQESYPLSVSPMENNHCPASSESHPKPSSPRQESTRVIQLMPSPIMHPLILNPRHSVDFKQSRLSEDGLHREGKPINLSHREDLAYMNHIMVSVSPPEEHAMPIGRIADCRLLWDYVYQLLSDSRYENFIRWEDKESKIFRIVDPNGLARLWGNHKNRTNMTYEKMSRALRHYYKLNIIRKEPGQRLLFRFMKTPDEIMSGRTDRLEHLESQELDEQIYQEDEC

ELF1, sequence (P32519 whole entry): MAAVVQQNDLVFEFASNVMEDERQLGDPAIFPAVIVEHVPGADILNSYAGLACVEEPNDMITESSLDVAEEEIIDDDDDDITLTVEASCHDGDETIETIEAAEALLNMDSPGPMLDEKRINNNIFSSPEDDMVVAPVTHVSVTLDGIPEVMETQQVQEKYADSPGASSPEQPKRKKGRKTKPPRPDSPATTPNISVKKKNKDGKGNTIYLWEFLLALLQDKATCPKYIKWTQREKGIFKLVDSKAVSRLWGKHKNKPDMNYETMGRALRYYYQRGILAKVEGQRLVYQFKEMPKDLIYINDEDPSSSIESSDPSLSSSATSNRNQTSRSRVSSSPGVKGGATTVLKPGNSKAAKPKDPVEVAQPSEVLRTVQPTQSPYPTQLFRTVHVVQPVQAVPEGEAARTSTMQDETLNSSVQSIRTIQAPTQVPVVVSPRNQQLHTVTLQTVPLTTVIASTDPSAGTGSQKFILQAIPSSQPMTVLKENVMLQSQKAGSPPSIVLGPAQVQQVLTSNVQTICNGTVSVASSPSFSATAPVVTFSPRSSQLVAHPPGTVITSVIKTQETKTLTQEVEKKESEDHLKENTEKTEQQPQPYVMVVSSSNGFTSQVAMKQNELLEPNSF
ETV1, sequence (P50549 whole entry): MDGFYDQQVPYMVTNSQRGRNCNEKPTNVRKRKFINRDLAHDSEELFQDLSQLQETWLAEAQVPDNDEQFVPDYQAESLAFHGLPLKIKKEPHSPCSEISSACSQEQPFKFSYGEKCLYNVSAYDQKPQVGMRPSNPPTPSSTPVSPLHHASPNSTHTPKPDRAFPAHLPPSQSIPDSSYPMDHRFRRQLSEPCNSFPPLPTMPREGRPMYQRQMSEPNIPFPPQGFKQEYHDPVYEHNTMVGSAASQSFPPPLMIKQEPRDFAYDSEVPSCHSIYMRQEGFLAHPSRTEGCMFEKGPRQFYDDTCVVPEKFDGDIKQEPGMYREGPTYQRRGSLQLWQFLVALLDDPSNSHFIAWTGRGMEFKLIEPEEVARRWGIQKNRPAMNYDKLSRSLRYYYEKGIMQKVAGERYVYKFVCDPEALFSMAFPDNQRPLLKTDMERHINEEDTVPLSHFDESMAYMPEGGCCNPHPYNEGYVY
ELF4, sequence (Q99607 whole entry): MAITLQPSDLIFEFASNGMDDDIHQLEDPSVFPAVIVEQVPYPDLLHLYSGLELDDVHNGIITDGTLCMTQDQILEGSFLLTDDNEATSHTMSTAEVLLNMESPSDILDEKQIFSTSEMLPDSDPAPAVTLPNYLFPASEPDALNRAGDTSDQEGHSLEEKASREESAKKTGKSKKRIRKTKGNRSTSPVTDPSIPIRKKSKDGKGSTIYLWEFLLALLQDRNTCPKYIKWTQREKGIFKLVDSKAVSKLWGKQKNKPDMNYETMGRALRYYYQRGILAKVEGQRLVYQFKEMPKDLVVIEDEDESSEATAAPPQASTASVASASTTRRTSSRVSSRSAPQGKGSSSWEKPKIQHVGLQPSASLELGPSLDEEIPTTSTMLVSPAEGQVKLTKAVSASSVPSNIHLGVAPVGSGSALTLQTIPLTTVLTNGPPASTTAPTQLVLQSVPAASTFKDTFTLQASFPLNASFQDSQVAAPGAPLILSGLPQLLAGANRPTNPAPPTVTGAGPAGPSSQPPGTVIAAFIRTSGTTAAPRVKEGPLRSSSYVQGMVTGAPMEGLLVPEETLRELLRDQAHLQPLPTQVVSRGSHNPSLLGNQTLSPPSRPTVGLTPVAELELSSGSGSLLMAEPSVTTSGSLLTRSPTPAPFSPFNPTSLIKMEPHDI
ETV5, sequence (P41161 whole entry): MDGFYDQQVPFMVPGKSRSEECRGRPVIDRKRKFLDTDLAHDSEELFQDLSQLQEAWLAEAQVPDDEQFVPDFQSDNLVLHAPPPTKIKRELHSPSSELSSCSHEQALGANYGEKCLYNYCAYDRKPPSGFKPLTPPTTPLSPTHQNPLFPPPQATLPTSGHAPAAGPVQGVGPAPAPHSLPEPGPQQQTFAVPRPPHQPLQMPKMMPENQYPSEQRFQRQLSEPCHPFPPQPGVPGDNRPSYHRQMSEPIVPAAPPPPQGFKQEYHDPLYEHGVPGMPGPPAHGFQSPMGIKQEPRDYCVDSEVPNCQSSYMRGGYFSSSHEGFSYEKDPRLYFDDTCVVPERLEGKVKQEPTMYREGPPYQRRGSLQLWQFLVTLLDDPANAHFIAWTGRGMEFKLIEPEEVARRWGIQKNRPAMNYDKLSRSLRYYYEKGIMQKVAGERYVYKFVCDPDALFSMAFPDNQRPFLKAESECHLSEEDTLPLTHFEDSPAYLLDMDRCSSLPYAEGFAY
SPIB, sequence (Q01892 whole entry): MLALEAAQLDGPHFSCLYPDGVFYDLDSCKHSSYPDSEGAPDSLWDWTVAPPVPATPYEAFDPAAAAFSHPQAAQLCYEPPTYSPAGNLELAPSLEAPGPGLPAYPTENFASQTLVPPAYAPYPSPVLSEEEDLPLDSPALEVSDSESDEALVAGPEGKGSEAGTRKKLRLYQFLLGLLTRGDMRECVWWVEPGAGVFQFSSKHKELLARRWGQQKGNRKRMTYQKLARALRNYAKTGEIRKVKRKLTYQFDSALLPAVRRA

As for GGTATC, the binding signal in the test with ELK1 was 1.07 fold enrichment (6-mer frequency, TF over GST control); with GABPA it was 1.06 fold enrichment (6-mer frequency, TF over GST control); in the test with ERG it was 1.07 fold enrichment (6-mer frequency, TF over GST control); in the test with ELF1, 1.09 fold enrichment (6-mer frequency, TF over GST control); with SPI1, 1.02 fold enrichment (6-mer frequency, TF over GST control); with SPIB, 1.04 fold enrichment (6-mer frequency, TF over GST control). Moreover, the binding signal is 1.06 fold enrichment (6-mer frequency, TF over GST control) in the test with FEV; 1.06 fold enrichment (6-mer frequency, TF over GST control) with ETV5; 1.08 fold enrichment (6-mer frequency, TF over GST control) in the test with ELF4; 1.13 fold enrichment (6-mer frequency, TF over GST control) in the test with ELK4; 1.23 fold enrichment (6-mer frequency, TF over GST control) with ETV2; 1.1 fold enrichment (6-mer frequency, TF over GST control) with ETV1. For the same sequence, the binding signal with ETV3L was 1.02 fold enrichment (6-mer frequency, TF over GST control); with ETS2, 1.01 fold enrichment (6-mer frequency, TF over GST control); with SPDEF, 1.33 fold enrichment (6-mer frequency, TF over GST control); with ETV7, 1.06 fold enrichment (6-mer frequency, TF over GST control); with ETV3, 1.04 fold enrichment (6-mer frequency, TF over GST control); with ETV6, 1.03 fold enrichment (6-mer frequency, TF over GST control).
